Source: PubChem
This is a sample that favours compounds with a hit; in the whole collection about 8.5% have one here.
Sfp PPTase inh: Sfp phosphopantetheinyl transferase inhibition | hit rate 3.5% among 310,000 | Potency, µM, most hits filed as inhibitors | Biochemical Sfp PPTase activity, qHTS;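 further: the enzyme is Sfp with the accession as filed and its product quenches rhodamine fluorescence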
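Buffer: 50 mM Hepes-Na pH 7.6, 10 mM MgCl2, 0.01% Nonidet P-40, 0.01% BSA. Enzyme 15 nM, pre-exposed to compound 15 min; substrates then added and fluorescence change tracked over 30 min.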
ALDH1A1 inh: ALDH1A1 (human) enzyme inhibition; P00352; Purified ALDH1A1, NADH fluorescence, propionaldehyde substrate; Potency, µM (highest dose often 75.3 µM), actives largely listed as inhibitors; hit rate 7.3% among 220,000; AID 1030; active means well fitted inhibition curve with a large enough effect, not every such curve was filed as active; inconclusive means small, poorly fitted or top-dose-only effect, or another doubt; inactive means no such curve, though single readings can be large or run the other way
FBPA coupling cs: coupling enzyme interference in Giardia aldolase counter-screen; hit rate 0.67% among 290,000; AID 2472; activity change, negative = inhibition, % at 58.2 µM, hits read low; coupling enzyme system counterscreen, AmpLite Red fluorescence; in the data active means activity change below about -30%
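Fluorescence at 525 nm excitation and 598 nm emission measured inhibition of the coupled detection system without aldolase. Compounds (at 57.5 uM final) were preincubated 10 min at room temperature with coupling enzyme reagent before a 20 min substrate/AmpLite Red step.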
NPSR antagonist: antagonists of human neuropeptide S receptor cAMP signaling; Q6W5P4; CHO-NPSR cells, cAMP TR-FRET, antagonist mode; Potency, µM (doses to about 38.3 µM), hits mostly inhibitors; hit rate 1% among 220,000; AID 1461; further: nearly all actives have a fitted effect of over 50% in size
Target sequence (Q6W5P4 whole entry, looked up): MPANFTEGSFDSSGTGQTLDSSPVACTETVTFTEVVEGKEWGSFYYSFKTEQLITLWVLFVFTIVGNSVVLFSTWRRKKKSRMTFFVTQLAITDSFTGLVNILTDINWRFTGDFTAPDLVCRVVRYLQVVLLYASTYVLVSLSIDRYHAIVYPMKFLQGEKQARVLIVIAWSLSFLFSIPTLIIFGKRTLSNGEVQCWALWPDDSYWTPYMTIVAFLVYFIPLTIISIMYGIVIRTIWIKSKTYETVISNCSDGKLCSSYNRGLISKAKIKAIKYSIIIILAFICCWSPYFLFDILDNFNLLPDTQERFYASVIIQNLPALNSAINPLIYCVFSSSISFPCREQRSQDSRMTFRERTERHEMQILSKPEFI
KDM4E inh: JMJD2E (human) inhibition; B2RXH2; JMJD2E catalytic domain, FDH-coupled NADH fluorescence (FDH is formaldehyde dehydrogenase); Potency, µM (series often up to 57.1 µM), usual class: inhibitors; hit rate 1.6% among 230,000; AID 2147; active means well fitted inhibition curve with a large enough effect, not every such curve was filed as active; inconclusive means small, poorly fitted or top-dose-only effect, or another doubt; inactive means no such curve, though single readings can be large or run the other way; further: nearly all actives have a fitted effect of over 50% in size
RGS12 GoLoco inh: RGS12 GoLoco-Gai1 interaction inhibition. hit rate 0.44% among 230,000. AID 880. Gai1:RGS12 GoLoco peptide FP, rhodamine, 10 min. Potency, µM (series often up to 61.6 µM), hits mostly inhibitors; active means well fitted inhibition curve with a large enough effect, not every such curve was filed as active; inactive means no such curve, though single readings can be large or run the other way; further: nearly all actives have a fitted effect of over 30% in size
Numbers stand for hits; 0 = inactive; ? = inconclusive; - = no result shown; [ ] = remark or other dose. Unless noted, the call rests on the fitted dose curve; in most records, active means well fitted curve in the direction sought with a large enough effect; inconclusive means small, poorly fitted or top-dose-only effect, or another doubt; inactive means no such curve, though single readings can be large; an effect the other way counts as inactive or inconclusive.

SMILES | Sfp PPTase inh | ALDH1A1 inh | FBPA coupling cs | NPSR antagonist | KDM4E inh | RGS12 GoLoco inh
O=C(COc1cccc(Cl)c1)NNC(=S)Nc1ccccc1 | 0 | 0 | 0 | 0 | 0 | 0
COc1ccc(O)c(C(=O)c2coc(=N)c(C(=O)Nc3ccc(SC(F)F)cc3)c2)c1 | 0 | ? | 0 | 0 | ? | 0
Cn1c(=O)c2c([nH]c(OCc3ccc(Cl)cc3Cl)[n+]2Cc2ccc(F)cc2)n(C)c1=O | 0 | - | 0 | 0 | 0 | 0
CCOc1ccc(C(=O)c2ccc(OC)c(O)c2O)cc1 | 0 | 0 | 0 | - | 25µM | 0
COc1ccc(-c2cc(C(=O)OCC(=O)c3c(N)n(C)c(=O)n(C)c3=O)c3ccccc3n2)cc1 | 0 | ? | 0 | 0 | ? | 0
COc1ccc(C(=O)N=S2CCN(C(=O)c3ccc(Cl)cc3)CC2)cc1 | 0 | 0 | 0 | 0 | 0 | 0
O=S(=O)(c1ccc(NC(=S)N/N=C/c2c3ccccc3cc3ccccc23)cc1)N1CCOCC1 | 0 | 10µM | 0 | 0 | 0 | 0
CN1/C(=C/C=N/NC(=O)c2ccc([N+](=O)[O-])cc2)C(C)(C)c2ccccc21 | 0 | 0 | 0 | 0 | ? | 0
CCOC(=O)Nc1cc(NC(=O)OCC)c(C)nc1C | 0 | 0 | 0 | 0 | 0 | 0
CCC(=O)N1CCc2cc(S(=O)(=O)NCCC(=O)N3CCc4ccccc4C3)ccc21 | 0 | 17.8µM | 0 | 0 | 0 | 0
Cc1c(C(=O)NN)nc2ccccn12 | 0 | 4.5µM | 0 | 0 | 0 | 0
CCOC(=O)c1cc(C(=O)Nc2sc3c(c2C#N)CCCC3)nn1C | 35.5µM | - | 0 | - | - | -
O=C(NCc1cccs1)C1CCC(CNS(=O)(=O)c2cccs2)CC1 (stereo not given) | 0 | 14.1µM | 0 | 0 | 0 | 0
CCNc1ccc(S(=O)(=O)N(C)C)cc1NCC(=O)Nc1ccccc1Br | 0 | 25µM | 0 | 0 | 0 | 0
Fc1ccc(N=C2NN=C(c3cc(F)ccc3F)CS2)cc1 | 0 | ? | 0 | 0 | ? | 0
CC(C)N(C(=O)CSc1n[nH]c(=O)n1CCc1ccccc1)C(C)C | 0 | - | 0 | - | - | -
CN(CCOc1ccccc1)C(=O)C1CCC(=O)N(CCCN2CCCC2=O)C1 (stereo not given) | 0 | - | - | - | - | -
CC(C)c1ccc(N2C(=O)CC(Sc3ncccn3)C2=O)cc1 (stereo not given) | 0 | - | 0 | - | - | -
CCc1ccc(C(=O)CSc2ncn[nH]2)cc1 | 70.8µM | ? | 0 | 0 | ? | 0
Cn1c(-c2sccc2OCc2ccccc2)n[nH]c1=S | 0 | ? | 0 | 0 | ? | 0
CCn1c(SCC(=O)NCCOC)nc2sc(C)c(C)c2c1=O | 44.7µM | 0 | 0 | 0 | 0 | 0
CC(C)(C)c1ccc(C(=O)N/C(=C\c2cccs2)C(=O)NCc2ccco2)cc1 | 0 | 3.16µM | 0 | 0 | 0 | -
COc1ccc(C)cc1NC(=O)C1CCCN(S(=O)(=O)c2cccnc2)C1 (stereo not given) | 0 | - | 0 | - | - | -
COc1cc(=O)[nH]c(SC(C)C(=O)Nc2cc(C)on2)n1 (stereo not given) | 0 | - | 0 | - | - | -
Cc1ccc(C2=NN(C(=O)CCCC(=O)O)C(c3ccco3)C2)cc1 (stereo not given) | 44.7µM | 0 | 0 | 0 | 0 | 0
Cc1cccc(N2C(=O)CC(N3CCN(Cc4ccc5c(c4)OCO5)CC3)C2=O)c1 (stereo not given) | 0 | 22.4µM | 0 | 0[7.67 µM] | 0 | 0
CC1(C)CC(=O)C2=C(C1)OC(N)=C(C#N)C2c1ccc[nH]1 (stereo not given) | 50.1µM | 0 | 0 | 0 | 0 | 0
COc1ccc(C(=O)CSc2n[nH]c(C)n2)cc1[N+](=O)[O-] | 79µM | 10µM | 0 | 0 | 0 | 0
